The source made the active and inactive calls. The calls were made as follows: active = hit-call score of the fitted dose curve at least 0.9, where 1 is the maximum; inactive = score below 0.9.
Experiment: IUF_NPC3_neuronal_differentiation_120hr: Leibniz Research Institute for Environmental Medicine (IUF) 120-hour Neuronal Differentiation Assay (NPC3) (AID 2284301)
Protocol: IUF_NPC2-5 is a cell-based, multiplexed assay that uses hNPC, a human primary neural progenitor cells, with measurements taken at 72 or 120 hours after chemical dosing in a 96-well plate. Human neural progenitor cells (hNPC) are generated from human fetal brain cortex at gestational week (GW) 16-19. In the neural progenitor cell migration and differentiation assay (NPC2-5), hNPCs grown as spheres are plated on an extracellular matrix and migrate and differentiate out of the sphere core. The processes radial glia migration, neuronal and oligodendrocyte migration as well as neuronal differentiation, neuronal morphology and oligodendrocyte differentiation are studied using automated phase contrast imaging and automated fluorescence imaging in combination with high content image analysis. In parallel, the cell viability is assessed using an alamar blue viability assay and the cytotoxicity using a lactate dehydrogenase dependent membrane integrity assay.IUF_NPC3_neuronal_differentiation_120hr is one of 12 assay components measured from the IUF_NPC2-5 assay. Neuronal differentiation is determined as the number of all TUBB3 positive cells in percent of the number of Hoechst-positive nuclei in the total neurosphere migration area (see IUF_NPC2a_ glia_migration_120hr) after 120 hr of migration/differentiation. Neurons are automatically identified using a convolutional neural network (CNN) that was trained using manually annotated images of differentiated neurons. Data from the IUF_NPC3_neuronal_differentiation_120hr component was analyzed at the endpoint IUF_NPC3_neuronal_differentiation_120hr in the positive analysis fitting direction relative to DMSO as the negative control and baseline of activity. Using a type of differentiation reporter, gain or loss-of-signal activity can be used to understand developmental effects.
Culture protocol: After the cell expansion period the cells are cultured for up to four weeks in which they are passaged every week as described in 3.6. Between one to three days after passaging spheres at a size of 0.3 mm are picked for the test method. For the assessment of neural progenitor cell migration and differentiation, the spheres are plated on poly-D-lysine/laminin coated 96-well flat bottom plates in differentiation medium (N2) to initiate migration and differentiation. Thereby one 0.3 mm big sphere is plated in the middle of a well. The differentiation medium consists of DMEM and Ham's F12 at a ratio of 3 to 1 supplemented with 1% N2 and 1% penicillin and streptomycin. Within 5 days NPCs radially migrate out of the sphere core and differentiate into radial glia cells (nestin positive), neurons (TUBB3 positive), oligodendrocytes (O4 positive) and astrocytes (GFAP positive). Cultivation during the test method is performed at 37C and 5% CO2 at a ph of 7.2-7.6.Exposure: 0.3 mm big hNPC are plated in the already prepared test conditions. Exposure starts at day 0 of differentiation and is continued over five days of differentiation until the experiment is terminated. Cells are fed with fresh medium at day 3 of differentiation. Therefore, half of the test condition solution (e.g. solvent control or compound dilution) is replaced by freshly prepared test condition solution.Test Method: Migration distance and cytotoxicity is determined after 72 hours based on brightfield images of each well. The assay is terminated by the assessment of cell viability and cytotoxicity as well as cell fixation after 120 h. Immunocytochemistry is performed for Hoechst positive nuclei, TUBB3 positive neurons and O4 positive oligodendrocytes. On the ICC images, migration after 120 hours, neuronal and oligodendrocyte number, neuronal morphology and neuron/oligodendrocyte specific migration is assessed. immunocytochemical staining (ICC) generates an image for each sphere. The plates are scanned using an automated high content imaging device and all nuclei and their positions are determined automatically based on their intensity and size. […]
In the case of CNC(=O)ON=CC(C)(C)SC, the outcome is reported as “inactive”. For CC(C)(C)c1ccc(CSc2cnn(C(C)(C)C)c(=O)c2Cl)cc1, the outcome was “inactive”. With CCCCC(CC)COC(=O)c1ccccc1C(=O)OCC(CC)CCCC (centres undefined) the outcome was “inactive”. With C=CC1(C)OC(=O)N(c2cc(Cl)cc(Cl)c2)C1=O (centres undefined) the outcome was “inactive”. With N#Cc1nn(-c2c(Cl)cc(C(F)(F)F)cc2Cl)c(N)c1S(=O)C(F)(F)F (centres undefined) the outcome was “inactive”. With CCOC(=O)CC(SP(=S)(OC)OC)C(=O)OCC (centres undefined) the outcome was “inactive”. With Cc1ccc(-c2c(Cl)nc(C#N)n2S(=O)(=O)N(C)C)cc1 the AC50 was 31.3 µM (active). In the case of CO/C=C(/C(=O)OC)c1ccccc1Oc1cc(Oc2ccccc2C#N)ncn1, the outcome is reported as “inactive”. For CN(C)C(=S)SSC(=S)N(C)C, the AC50 was 13.5 µM (active). With COP(N)(=O)SC (centres undefined) the outcome was “inactive”. For COP(=S)(OC)Oc1nc(Cl)c(Cl)cc1Cl, the outcome was “inactive”. In the case of CCOc1cc(Oc2ccc(C(F)(F)F)cc2Cl)ccc1[N+](=O)[O-], the outcome is reported as “inactive”. For CCCCOC(=O)c1ccccc1C(=O)OCCCC, the outcome was “inactive”. For COC(=O)N(OC)c1ccccc1COc1ccn(-c2ccc(Cl)cc2)n1, the AC50 was 0.0497 µM (active).
